As usually defined, the inhibition is the change of the read-out against control, counted positive when it falls.

We go through 7 molecules from PubChem BioAssay.

The target of experiment [1] is NAD(+) hydrolase SARM1 (Homo sapiens) (UniProt Q6SZW1). Description: blocking NAD cleavage by SARM1 SAM-TIR – cell lysate, NAD-Glo luminescence (AID 1508614;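 active = compound whose remaining NAD level is above about 45 nM, limit read from the data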;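 also: higher remaining NAD means stronger inhibition of SARM1 NADase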). Particulars: SAM-TIR HEK293T lysate NADase, at 1 µM, stronger effect = higher value.
Experiment [2] deals with Mitogen-activated protein kinase 7 (Homo sapiens) (UniProt Q13164). Description: Gal4-ERK5 driven luciferase induction – cell-based, HTS, primary screen (AID 1508626;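 active = luciferase signal above three times the same-plate solvent-only control wells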;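 also: luciferase driven by Gal4-ERK5 fusion binding five Gal4 sites before minimal TATA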). Particulars: HeLa Gal4-ERK5 transactivation, 18 h, at 5 µM, stronger effect = higher value.
The nature of experiment [3]: galactose survival enhancers in mitochondrial complex I cybrids – cell-based, galactose medium, ATP luminescence, primary screen (AID 1645843;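 active = z-score of at least 1.8 in each of two replicates, scored against plate mean and spread of sample wells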;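 also: positive z means more ATP and so rescue of galactose-driven cybrid death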). Particulars: complex I mutant cybrid cells, 72 h, stronger effect = higher value.
The nature of experiment [4]: growth inhibition, single agent or in combination, cell-based, chromothripsis tumors, cisplatin or BGB combos (AID 1671449).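 Also: cells exposed for 96 hours; 0% = vehicle DMSO and 100% = killing by high DMSO.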 Particulars: LFS_MB_P medulloblastoma cells.
The nature of experiment [5]: growth inhibition, single agent and combos, cell-based, chromothripsis tumors, cisplatin or BGB combos (AID 1671450).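 Also: cells exposed to compound for four days; 0% = vehicle DMSO and 100% = cell killing by high DMSO.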 Particulars: HDN33 neuroblastoma cells, stronger effect = higher value.
The nature of experiment [6]: growth inhibition, single agents and combos, ICB984, cell-based, cisplatin or BGB combos, synergistic combos for chromothripsis tumors (AID 1671451; call rule not given here;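 also: cells exposed for 96 hours before readout; 0% = vehicle DMSO and 100% = killing by high DMSO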). Particulars: ICB984 medulloblastoma cells, drug combinations, stronger effect = higher value.
Experiment [7] in a line: growth inhibition, single agents and combos, LFS_MB_1R, cell-based, cisplatin or BGB combos, synergistic combos for chromothripsis tumors (AID 1671452).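 Also: cells exposed for 96 hours before readout.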 Particulars: LFS_MB_1R medulloblastoma cells, stronger effect = higher value.
The nature of experiment [8]: growth inhibition, single agents and combos, HTB85, cell-based, BGB or cisplatin IC20 combos, synergistic combos for chromothripsis tumors (AID 1671453).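 Also: cells exposed for 96 hours before readout; 0% = vehicle DMSO and 100% = high DMSO killing control.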 Particulars: HTB85 osteosarcoma cells, drug combinations, stronger effect = higher value.
The nature of experiment [9]: growth inhibition, single agents and combos, CRL2098, cell-based, BGB or cisplatin IC20 combos, synergistic combos for chromothripsis tumors (AID 1671454).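 Also: cells exposed for 96 h before readout; 0% = vehicle DMSO and 100% = killing by high DMSO.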 Particulars: CRL2098 osteosarcoma cells, drug combinations, stronger effect = higher value.
The nature of experiment [10]: growth inhibition, single agents and combos, HD-MB03, cell-based, BGB or cisplatin IC20 combos, synergistic combos for chromothripsis tumors (AID 1671455; in the data active = inhibition above about 83%;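 also: 0% = vehicle DMSO and 100% = high DMSO as cytotoxic control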). Particulars: HD-MB03 medulloblastoma cells, stronger effect = higher value.
Experiment [11] is described as follows: growth inhibition, single agents and combos, UWB1.289, cell-based, BGB or cisplatin combos, synergistic combos for chromothripsis tumors (AID 1671456).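 Also: cells exposed to compound for four days; 0% = vehicle DMSO and 100% = killing by high DMSO.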 Particulars: UWB1.289 ovarian carcinoma cells, stronger effect = higher value.
The nature of experiment [12]: growth inhibition, single agents and combos, LFS_MB_2R, cell-based, cisplatin combos, synergistic combos for chromothripsis tumors (AID 1671457).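 Also: cells exposed to compound for four days before readout.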 Particulars: LFS_MB_2R medulloblastoma cells, stronger effect = higher value.
Experiment [13] in a line: growth inhibition, MDA-MB-436, cell-based, BGB or cisplatin combos, synergistic combos for chromothripsis tumors (AID 1671458; call rule not given here;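 also: cells exposed for 96 hours; 0% = vehicle DMSO and 100% = killing by high DMSO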). Particulars: MDA-MB-436 breast carcinoma growth inhibition, drug combinations, stronger effect = higher value.
Experiment [14] can be described thus: UWB1.289_BRCA1 ovarian cancer growth, cell-based, BGB or cisplatin combinations (AID 1671459). Particulars: UWB1.289 BRCA1 ovarian carcinoma, drug combinations, stronger effect = higher value.
Experiment [15] in a line: drug combination toxicity in non-malignant astrocytes – cell-based, BGB or cisplatin IC20 combos, cytotoxicity control for chromothriptic childhood tumor combination screen (AID 1671460).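 Also: cells exposed to compounds for 96 hours before viability readout; 0% = vehicle and 100% = killing control.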 Particulars: Human astrocytes, viability inhibition, drug combinations, at 0.5 µM, stronger effect = higher value.
A short description of experiment [16]: BT084 cell growth, single and combined drugs, ICGC_MB145, cisplatin and BGB IC40 combos (AID 1671461).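 Also: cells exposed to drugs for 96 hours; 0% = vehicle DMSO and 100% = high DMSO full killing control.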 Particulars: BT084 medulloblastoma cells, drug combinations, stronger effect = higher value.
Experiment [17] can be described thus: RCMB18 cell growth, single agent and combined, cisplatin and BGB IC40 combos (AID 1671462).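 Also: cells exposed to compound for four days.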 Particulars: RCMB18 medulloblastoma cells, stronger effect = higher value.
Experiment [18] is described as follows: CRL1545 cell growth, single agent and combined, cisplatin and BGB IC20 combos (AID 1671464).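 Also: cells exposed to compound for 96 hours before readout; 0% = vehicle DMSO and 100% = high DMSO killing control.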 Particulars: CRL1545 osteosarcoma cells, stronger effect = higher value.
[19] abbreviates: measured here: combination with BGB IC40, at 0.05 µM.
The mark [20] stands for this setting: measured here: with BGB IC20 combination, at 0.5 µM.
Setting [21] is: measured here: with cisplatin IC20 combination, at 0.5 µM.
Where [22] appears, read: measured here: combination with cisplatin, at 0.5 µM.
[23] abbreviates: measured here: combination with cisplatin, at 5 µM.

The structures appear in SMILES notation. Values joined by “and” are separate entries in the source; they are usually repeats but may differ in a detail not shown here. Identical values can stand only once. Active and inactive are the calls of the source. Rule as the data show it, unless noted: active = inhibition above about 80%; inactive = the rest.

NAD(+) hydrolase SARM1 (Homo sapiens), sequence (Q6SZW1 whole entry, looked up, the tested form may be a part): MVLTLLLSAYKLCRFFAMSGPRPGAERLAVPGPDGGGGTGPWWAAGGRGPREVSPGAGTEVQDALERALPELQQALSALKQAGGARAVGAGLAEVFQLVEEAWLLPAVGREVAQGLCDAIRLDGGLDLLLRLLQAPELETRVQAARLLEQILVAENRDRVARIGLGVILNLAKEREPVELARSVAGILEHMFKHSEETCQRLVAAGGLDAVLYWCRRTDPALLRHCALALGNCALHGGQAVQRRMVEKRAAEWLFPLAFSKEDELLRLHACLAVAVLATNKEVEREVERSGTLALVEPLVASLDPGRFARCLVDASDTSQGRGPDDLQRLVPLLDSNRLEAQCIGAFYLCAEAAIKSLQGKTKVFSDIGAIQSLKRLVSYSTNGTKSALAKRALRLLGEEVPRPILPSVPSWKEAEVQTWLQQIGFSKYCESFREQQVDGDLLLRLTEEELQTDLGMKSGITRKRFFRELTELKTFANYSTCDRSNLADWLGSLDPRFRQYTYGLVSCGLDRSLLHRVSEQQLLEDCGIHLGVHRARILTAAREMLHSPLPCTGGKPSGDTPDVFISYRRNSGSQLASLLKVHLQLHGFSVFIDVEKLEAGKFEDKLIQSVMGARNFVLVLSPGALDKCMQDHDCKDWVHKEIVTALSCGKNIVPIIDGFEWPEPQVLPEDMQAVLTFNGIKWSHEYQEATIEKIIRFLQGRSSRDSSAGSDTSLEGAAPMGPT
Mitogen-activated protein kinase 7 (Homo sapiens), sequence (Q13164 whole entry, looked up, the tested form may be a part): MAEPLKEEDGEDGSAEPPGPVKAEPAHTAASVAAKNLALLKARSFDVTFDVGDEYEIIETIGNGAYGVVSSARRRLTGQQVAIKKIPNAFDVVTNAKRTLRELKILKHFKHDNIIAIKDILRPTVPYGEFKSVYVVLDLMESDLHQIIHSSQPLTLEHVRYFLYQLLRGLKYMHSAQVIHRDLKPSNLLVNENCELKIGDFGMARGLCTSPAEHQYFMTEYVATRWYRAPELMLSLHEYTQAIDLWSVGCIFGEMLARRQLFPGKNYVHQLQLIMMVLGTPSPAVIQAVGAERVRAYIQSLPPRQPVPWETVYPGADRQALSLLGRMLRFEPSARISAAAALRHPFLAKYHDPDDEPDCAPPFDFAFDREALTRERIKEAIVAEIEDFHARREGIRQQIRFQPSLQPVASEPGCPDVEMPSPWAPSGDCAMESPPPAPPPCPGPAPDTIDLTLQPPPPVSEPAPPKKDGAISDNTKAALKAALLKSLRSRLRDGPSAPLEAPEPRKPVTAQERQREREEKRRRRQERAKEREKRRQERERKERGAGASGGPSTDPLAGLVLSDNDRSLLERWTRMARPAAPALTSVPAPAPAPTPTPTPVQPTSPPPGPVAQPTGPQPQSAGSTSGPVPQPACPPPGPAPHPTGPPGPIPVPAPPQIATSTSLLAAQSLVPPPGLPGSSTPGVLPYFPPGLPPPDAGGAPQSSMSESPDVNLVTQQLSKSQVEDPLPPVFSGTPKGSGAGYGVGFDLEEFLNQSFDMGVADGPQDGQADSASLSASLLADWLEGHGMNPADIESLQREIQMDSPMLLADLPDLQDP

For `C=Cc1c(C)c2cc3[nH]c(cc4nc(cc5nc(cc1[nH]2)C(C)=C5CCC(=O)O)C(CCC(=O)O)=C4C)c(C)c3C=C`, the remaining NAD in experiment [1] is 10 nM (inactive). Moreover, the luciferase signal in [2] is 56 AU (inactive). For the same molecule, the z-score in [3] is -0.23 (inactive).
With `CCN(CC)CCNC(=O)c1cc(S(C)(=O)=O)ccc1OC`, in experiment [1], the remaining NAD is 10 nM (inactive). In [2], the luciferase signal was 80 AU (inactive). In addition, in experiment [3], the z-score was 0.285 (inactive).
For `Cc1onc(-c2ccccc2)c1C(=O)N[C@@H]1C(=O)N2[C@@H]1SC(C)(C)[C@@H]2C(=O)O`, in that order: 10 nM (inactive), 64 AU (inactive) and 0.945 (inactive).
In the case of `COc1ncnc(NS(=O)(=O)c2ccc(N)cc2)c1OC`, in [1], the remaining NAD was 10 nM (inactive). In addition, the z-score in experiment [3] was -0.18 (inactive).
For `Cc1cc(N)c2ccccc2[n+]1CCCCCCCCCC[n+]1c(C)cc(N)c2ccccc21`, in that order: 10 nM (inactive) and -1.04 (inactive).
`CCc1c2c(nc3ccc(OC(=O)N4CCC(N5CCCCC5)CC4)cc13)-c1cc3c(c(=O)n1C2)COC(=O)[C@]3(O)CC`: the remaining NAD in experiment [1] was 10 nM (inactive). Moreover, the z-score in experiment [3] was -1.4 (inactive) and -0.58 (inactive).
For `S=P(N1CC1)(N1CC1)N1CC1`, the remaining NAD in experiment [1] was 10 nM (inactive). For the same molecule, the luciferase signal in experiment [2] was 40 AU (inactive). In addition, the inhibition in experiment [4] (at 0.5 µM, stronger effect = higher value) is -23.2% (inactive) and -26.3% (inactive); in [4] (measured here: combination with BGB IC20, at 0.005 µM), 4.28% and -9.96%; in [4] (measured here: combination with BGB IC40, at 0.005 µM), -18.6% and -23.3%; in experiment [4] (setting [19]), -9.26% and -20.5%; in experiment [4] (measured here: combination with cisplatin, at 0.5 µM, stronger effect = higher value) it was -29.9% and -42.7%; in [4] (measured here: combination with cisplatin, at 5 µM, stronger effect = higher value) it was -29% and -10.5%. Moreover, the inhibition in [5] (BGB combo, at 5 µM) is 10.9% and 17%; in experiment [5] (at 0.5 µM), -22.8% (inactive) and -4.61% (inactive); in experiment [5] (cisplatin combo, at 5 µM) it was -33.8% and -6.48%; in experiment [5] (setting [20]) it was -8.9% and -5.09%; in experiment [5] (setting [21]), -36% and 8.65%; in experiment [5] (single agent, at 5 µM), -17.8% and -15.5%. Besides, the inhibition is -28.8% and -30.2% in experiment [6] (BGB IC20 combo, at 0.005 µM); -42.6% and -1.02% in experiment [6] (BGB IC40 combo, at 0.005 µM); -71.3% and -1.28% in [6] (BGB IC40 combo, at 0.05 µM); -28.5% (inactive) and -18.4% (inactive) in [6] (at 0.5 µM); -78.1% and -1.28% in experiment [6] (cisplatin combo, at 0.05 µM); -36.2% and -27% in experiment [6] (cisplatin combo, at 0.5 µM). Besides, the inhibition is -39.5% and -6.98% in experiment [6] (cisplatin combo, at 5 µM); -8.68% and -10.4% in experiment [6] (measured here: 5 uM single agent, at 5 µM); -9.66% (inactive) and -3.23% (inactive) in experiment [7] (at 0.5 µM); -28.2% and 8.25% in [7] (setting [19]); -26.8% and 11.1% in experiment [7] (setting [22]); -75% and -8.13% in experiment [7] (setting [23]). In addition, the inhibition in experiment [8] (at 0.5 µM) is -27.7% (inactive) and -19.6% (inactive); in experiment [8] (measured here: with BGB IC20, at 0.5 µM), -28% and -46.5%; in experiment [8] (measured here: with BGB IC20, at 5 µM), 12.6% and 4.5%; in experiment [8] (measured here: with cisplatin IC20, at 0.5 µM) it was -41.1% and -12.7%; in experiment [8] (measured here: with cisplatin IC20, at 5 µM), -24.2% and -0.841%; in experiment [8] (single agent, at 5 µM), -13.2% and -18.3%. In addition, the inhibition in experiment [9] (at 0.5 µM) was -50.3% (inactive) and -34.6% (inactive); in experiment [9] (measured here: combination with BGB at IC20, at 0.5 µM), -22.9% and -20.1%; in experiment [9] (measured here: combination with cisplatin at IC20, at 0.5 µM), -36.2% and -49.4%; in [10] (at 0.5 µM), -12.6% (inactive) and -4.94% (inactive); in experiment [10] (measured here: combo with BGB at IC20, at 0.5 µM), -12.8% and -2.1%; in [10] (measured here: combo with cisplatin at IC20, at 0.5 µM), -11.1% and -9.72%. Moreover, the inhibition in [11] (at 0.5 µM) is -18.2% (inactive) and 3.65% (inactive); in experiment [11] (measured here: inhibition with BGB combination, at 0.05 µM), -11.2% and -17.2%; in experiment [11] (measured here: inhibition with cisplatin combination, at 0.05 µM), -30.7% and -4.4%; in experiment [12] (at 0.5 µM), -6.41% (inactive) and -22.2% (inactive); in experiment [12] (setting [22]) it was -11.5% and -15%; in [12] (setting [23]), 6.16% and -16.8%. The inhibition in [13] (at 0.5 µM) was 3.12% (inactive) and -15.6% (inactive); in experiment [13] (measured here: BGB combination, at 0.5 µM) it was 5.95% and -18.7%; in experiment [13] (measured here: BGB combination, at 5 µM), 29.4% and 17.8%; in experiment [13] (measured here: cisplatin combination, at 0.5 µM) it was -1.16% and -30.9%; in experiment [13] (measured here: cisplatin combination, at 5 µM), 28.2% and 9.67%; in experiment [14] (BGB combination, concentration series, at 5 µM), 4.52% and 17.6%. The inhibition was -8.8% (inactive) and -2.14% (inactive) in [14] (at 0.5 µM); 2.09% and 16% in experiment [14] (cisplatin combination, concentration series, at 5 µM); -9.07% (inactive) and -1.79% (inactive) in experiment [15]; 3.46% and -2.7% in experiment [15] (measured here: combo with BGB IC20); -14.4% and -11.6% in experiment [15] (measured here: combo with cisplatin IC20); 0.706% (inactive) and -3.22% (inactive) in [16] (at 0.5 µM). For the same molecule, the inhibition is -14.4% and 6.01% in experiment [16] (cisplatin combination, at 0.5 µM); -20% and -51.6% in experiment [16] (cisplatin combination, at 5 µM); -8.78% and -15.6% in [16] (measured here: BGB IC40 combination 0.05 uM, at 0.05 µM); -22.6% and -19.6% in experiment [16] (single agent, at 5 µM); -6.9% (inactive) and -9.28% (inactive) in [17] (at 0.5 µM); -6.08% and -6.23% in experiment [17] (cisplatin combo, at 5 µM). Moreover, the inhibition is -9.84% and -6.48% in experiment [17] (measured here: BGB IC40 combination, at 0.05 µM); -21.1% and 0.266% in experiment [17] (setting [22]); -45.9% and -29.6% in experiment [17] (single agent, at 5 µM); -18.6% (inactive) and -31% (inactive) in experiment [18] (at 0.5 µM); 7.82% and -2.28% in experiment [18] (setting [20]); -31.7% and -45.4% in experiment [18] (setting [21]). Besides, the inhibition is -43.5% and 4.65% in [18] (single agent, at 0.05 µM); -38.5% and 10.3% in [18] (single agent, at 5 µM).
